Reference: PubChem BioAssay AID686978 (National Center for Advancing Translational Sciences (NCATS), 2013)
Hit rate of the full screen: of about 420,000 compounds, about 64,000 (15%) were called active. Roughly 27% stayed inconclusive and do not appear here. These entries were drawn from the full list. Unmarked numbers belong to inactive results. Calls follow the shape of the dose curve; as a rule, active = well fitted inhibition curve with a large enough effect; inconclusive = small, poorly fitted or top-dose-only effect; inactive = flat fitted curve, though single readings scatter.

Experiment: qHTS for Inhibitors of human tyrosyl-DNA phosphodiesterase 1 (TDP1): qHTS in cells in absence of CPT; also: nearly all actives have a fitted effect of over 55% in size
Conditions: DT40 Tdp1-/- hTDP1 cells, no CPT, ATP luminescence, 48 h; activity change, negative = growth inhibition: at 46.2 µM (top of the series)
Method in brief: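 Seeded 400 DT40-hTDP1 cells/well (vehicle DMSO, no 20 nM CPT); pinned compounds; ≥48 hr at 37 °C; CellTiter-Glo luminescence as viability measure.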
% is scaled to controls: 0 for no effect and ±100 for the full control effect; potency is read from the fitted curve at half-maximal effect.

Structure (SMILES) | activity change, negative = growth inhibition [%] | Potency
CCN(C[C@H]1N[C@@](CC)(C(=O)OC)[C@H]2C(=O)N(Cc3ccccc3)C(=O)[C@@H]12)S(=O)(=O)c1ccc(C(F)(F)F)cc1 | – | 18.4 µM (active)
CC1=CC(=O)C=CC1(C)C(Cl)(Cl)Cl (stereo not given) | -24 | –
CCOc1ccc(-n2c(SCC(=O)Nc3ccc(OC)cc3)nc3sc4c(c3c2=O)CCN(C)C4)cc1 | -11.7 | –
CC(=O)Cc1nsc(NC(=O)c2ccc(COc3ccc(C)cc3)o2)n1 | 1.76 | –
CN(Cc1c(F)cccc1Cl)C(=O)COC(=O)Cn1cnc2ccccc2c1=O | 3.31 | –
CCOCCCN(C)C1CCN(C(=O)c2oc3ccccc3c2NC(=O)Cc2cccc([N+](=O)[O-])c2)CC1 | -13.7 | –
Cc1noc(/C=C/N(C)C)c1S(=O)(=O)N1CCCC(C(=O)NCc2ccco2)C1 (stereo not given) | 1.87 | –
O=C(CSc1nnc(-c2c[nH]c3ccccc23)o1)c1ccccc1 | -10.2 | –
Cc1ccc(C(C)C)c(OCCSc2nc3ccccc3n2CC(=O)O)c1 | -2.5 | –
N=c1n(Cc2ccc(Cl)cc2)c2ccccc2n1CC(O)c1ccco1 (stereo not given) | – | 5.8 µM (active)
COc1cccc(OC)c1C(=O)Nc1nnc(C(C)C)s1 | -11.6 | –
O=C(CCn1nnc2ccccc2c1=O)N[C@@H](Cc1c[nH]c2ccccc12)C(=O)O | 2.6 | –
COCCCn1cc(CN2CC(N(C)C)CS2(=O)=O)nn1 (stereo not given) | -7.87 | –
Cc1cc(N2CCN(Cc3ccc4c(c3)OCO4)CC2)n2ncnc2n1 | -17.8 | –
Cc1noc(NS(=O)(=O)c2ccc(N/C=C/C(=O)c3ccccc3)cc2)c1C | -7.47 | –
COc1ccc(/C=N/OCC(=O)N(Cc2ccccc2)c2ccccc2C(=O)O)cc1 | -1.1 | –
COc1ccccc1NC(=O)c1cc(Cl)nc2ccccc12 | 4.16 | –
CCOc1ccc(C2/C(=C(/O)c3ccc4c(c3)CC(C)O4)C(=O)C(=O)N2CCCn2ccnc2)cc1 (stereo not given) | -4 | –
Cc1ccc(N(C(=O)c2sc(C)nc2C)C(C(=O)NC(C)(C)C)c2ccncc2)cc1 (stereo not given) | -7.84 | –
Cc1cccc(C)c1NC(=S)N1CCCCCC1 | -7.49 | –
O=C(O)c1cc2ccccc2c(=O)s1 | -6.59 | –
CC(C)C(c1nnnn1Cc1ccccc1)N1CCC(C(N)=O)CC1 (stereo not given) | 6.13 | –
CN(C)CCSc1nc(N)c2c3c(sc2n1)COC(C)(C)C3 | -19.5 | –
CC(=O)c1ccc2c(ccc3ccccc32)c1 | -26.8 | –
COc1ccccc1C1C2=C(COC2=O)Nc2cc3c(cc21)OCO3 (stereo not given) | 8.9 | –
COc1cn(CC(=O)Nc2cccc(C)c2C)c(CN2CCCCC2)cc1=O | -0.619 | –
COc1ccccc1CNC(=O)COC(=O)c1cccs1 | -1.27 | –

Structure (SMILES) | activity change, negative = growth inhibition [%] | Potency
Cc1cccnc1NC(=O)c1cccc(S(=O)(=O)N2CCN(c3ccc(F)cc3)CC2)c1 | – | 16.4 µM (active)
Cn1nccc1C(=O)NC1CCCc2c1cnn2-c1ccccc1F (stereo not given) | – | 2.06 µM (active)
O=C(N/C(=C\c1ccc(O)cc1)C(=O)N1CCCCC1)c1ccccc1 | 12.8 | –
O=C(Nc1cccc(F)c1)c1coc(=O)c(Br)c1 | – | 2.31 µM (active)
O=C(NC1=NCCS1)[C@H](Cc1ccccc1)N1C(=O)c2ccccc2C1=O | -17.9 | –
Cc1cccc(CNS(=O)(=O)c2ccc(-c3cnc(C4CC4)o3)cc2)c1 | – | 16.4 µM (active)
COc1ccc(C(C[N+](=O)[O-])n2nc(C)cc2C)cc1 (stereo not given) | – | 6.51 µM (active)
O=C(Cn1cnc([N+](=O)[O-])n1)NCCc1ccccc1 | 2.11 | –
CCC(CC)C(=O)Nc1c2c(nn1-c1ccc(C)cc1)CS(=O)(=O)C2 | -10.3 | –
Cc1ccc2nc(COc3cccc(NC(=O)c4ccccc4Cl)c3)cc(=O)n2c1 | -18.2 | –
CC(C)C(=O)N1CC(=O)Nc2ccc(F)cc2C1c1ccc(F)cc1 (stereo not given) | -25 | –
CC(C)Cn1cnc2c1c(=O)n(CC(=O)NN)c(=O)n2Cc1ccccc1 | 0.54 | –
COc1ccc(CCNC(=O)CCCCCNC(=O)N2CCn3c2nc2ccccc23)cc1OC | -26.2 | –
O=C(/C=C/c1ccccc1Cl)Nc1ccc(S(=O)(=O)Nc2ncccn2)cc1 | -4.45 | –
CC(C)c1ccc(Nc2ncccc2C#N)cc1 | -21.5 | –
COc1ccc(NC(=O)C(CC(C)C)NC(=O)C2CCC(C)CC2)cc1 (stereo not given) | -27.2 | –
Cc1nc2c(-c3ccccc3)c(C)[nH]n2c(=O)c1Cl | -2.41 | –
CC1(C(=O)NCc2ccco2)Cc2c(-c3ccc4c(c3)OCO4)ccnc2O1 (stereo not given) | – | 0.58 µM (active)
COc1ccc(C(=O)Nc2nc(-c3ccc(OC)cc3)c(-c3ccc([N+](=O)[O-])cc3)s2)cc1 | – | 9.2 µM (active)
Cc1ccc2[nH]c3c(=O)n(Cc4ccccn4)cnc3c2c1 | -6.59 | –
COc1ccc(Br)cc1S(=O)(=O)N1CCN=C1C | -23.6 | –
Cn1cnnc1SCC(=O)NNC(=O)COc1ccc(Br)cc1 | 0.551 | –
CCCNC(=O)c1cc(C2CCCCN2C(=O)OC)on1 (stereo not given) | -3.68 | –
CCC(C)N(C(=O)Cn1nc(C)c([N+](=O)[O-])c1C)C1CCS(=O)(=O)C1 (stereo not given) | -0.177 | –
O=C(O)CSc1c2c(nc3cc(C(=O)Nc4cccc(C(F)(F)F)c4)ccc13)CCCC2 | -1.66 | –
NNC(=O)c1cnn(-c2ccccc2)c1C(F)(F)F | 13.2 | –
Cc1occc1C(=O)Nc1nnc(-c2ccncc2)s1 | 1.48 | –

Structure (SMILES) | activity change, negative = growth inhibition [%] | Potency
O=C1NCCn2nc3ccccc3c21 | 0.602 | –
CC1(C)NC(=O)N(CC(=O)Nc2cc(C(F)(F)F)cc(C(F)(F)F)c2)C1=O | 0.431 | –
ClC1(Cl)CC1CSc1ncn[nH]1 (stereo not given) | 12.6 | –
CCOc1cccc(SCc2noc(C(=O)NC(C)C)c2C(=O)O)c1 | -11.2 | –
COc1cccc(NC(=O)C(Sc2nnnn2C)c2ccccc2)c1 (stereo not given) | 10.7 | –
COc1ccc(C2=NO[C@@H]3C(=O)N(Cc4ccccc4)C(=O)[C@H]23)cc1OC | 0.579 | –
O=C(Cc1ccc(Cl)cc1)Nc1ccc2nn(-c3ccc(Cl)cc3)nc2c1 | -8 | –
Cc1ccc(NC(=O)c2cnc(SCC(=O)NCC3CCCO3)n(C)c2=O)cc1 (stereo not given) | – | 14.6 µM (active)
COc1ccccc1CNC(=O)c1ccc(-n2c(C)cc3c2CCCC3)cc1 | – | 14.6 µM (active)
COc1ccccc1NC(=O)C1CCCN1S(=O)(=O)c1ccc(Cl)cc1 (stereo not given) | – | 16.4 µM (active)
Cc1ccsc1C(=O)OCC(=O)c1cc2ccccc2o1 | -9.66 | –
Cc1ncc2c(c1CNS(=O)(=O)N(C)C)CCN(C(=O)c1ccccc1F)C2 | -14.2 | –
CC(C)CCNC(=O)CCNS(=O)(=O)c1ccc(Cl)cc1 | -5.64 | –
CSc1ncccc1C(=O)NC1CCCCCC1 | -13.8 | –
C=C(Cl)COC(=O)C1C2C=CC(C2)C1C(=O)O (stereo not given) | 0.932 | –
C/C(=N\OC(=O)c1ccccc1)c1c(C)nc2cc(C)ccn12 | 1.66 | –
Cc1cnc(C(=O)N2CCCC(N3CCN(c4ccccc4F)CC3)C2)cn1 (stereo not given) | -24.2 | –
COc1ccccc1CN1CCNC(=O)C1CC(=O)N(C)CC1CCOCC1 (stereo not given) | 17.6 | –
CCCc1cc(-c2n[nH]c(=S)n2Cc2ccccc2)cs1 | – | 29.1 µM (active)
CCc1ccc(-c2nc(SCC(=O)NC3CCCC3)n[nH]2)cc1 | – | 23.1 µM (active)
Cc1cc(=O)oc2c(C(=O)c3ccccc3)c(OCC(N)=O)ccc12 | -0.608 | –
Cc1ccccc1N1CCN(C2CCCN(C(=O)c3ocnc3C)C2)CC1 (stereo not given) | -25.4 | –
COc1cc(C(=O)NCCOC(=O)c2cccc(N(C)C)c2)cc(OC)c1OC | -26.7 | –
O=C(Nc1nc2ccc([N+](=O)[O-])cc2s1)c1ccc(S(=O)(=O)N2CCCc3ccccc32)cc1 | – | 4.11 µM (active)
CCOC(=O)C1=C(c2ccccc2)NC(=O)NC1c1cc(OC)c(OC)cc1OC (stereo not given) | -9.62 | –
Cc1ccc(S(=O)(=O)N(CC(=O)NCc2ccco2)c2ccccc2C)cc1 | -25.5 | –
COc1ccc(N(CC(=O)NCCc2ccc(Cl)cc2)S(=O)(=O)c2c(C)nn(C)c2C)cc1 | – | 20.6 µM (active)

Structure (SMILES) | activity change, negative = growth inhibition [%] | Potency
O=C(NCCCN1CCCCC1)c1ccc2c(c1)NC(=O)C(N1CCOCC1)S2 (stereo not given) | -5.19 | –
Cc1ccnc(NS(=O)(=O)c2ccc(NC(=O)c3oc4ccccc4c3C)cc2)n1 | 0.414 | –
CN(C)c1ccc(CNC23CN4CN(CN(C4)C2)C3)cc1 | – | 18.4 µM (active)
Cc1cc(C)cc(NC(=O)C(OC(=O)c2ccc(O)cc2)c2ccccc2)c1 (stereo not given) | 1.18 | –
Cc1ccc(S(=O)(=O)Nc2nc3ccccc3nc2N2CCc3ccccc3C2)cc1 | -23.2 | –
COc1ccc(OCC(O)CNC(=O)Nc2ccc(Cl)cc2)cc1 (stereo not given) | 10.9 | –
CC(C)N(C(=O)CSc1nnc(NC2CC2)s1)c1ccccc1 | 11.9 | –
O=C(NCc1cc(F)cc(C(F)(F)F)c1)C1CCC(=O)N(C2CCCC2)C1 (stereo not given) | 14 | –
CCOC(=O)C1C(C)C(C(C)(C)C)N(S(=O)(=O)c2ccc(C)cc2)C1c1ccccc1 (stereo not given) | – | 16.4 µM (active)
O=C(CCNC(=O)C1CCN(S(=O)(=O)c2ccccc2)CC1)NC1CC1 | 7.77 | –
COC(=O)[C@@]1(Cc2ccc(OC)cc2)[C@H]2c3cc(C(=O)N4CCCC4)n(Cc4ccc(OC(F)(F)F)cc4)c3C[C@H]2CN1C(=O)c1ccccc1 | – | 18.4 µM (active)
O=C1CCC(=O)N1CCOP1(=O)COc2ccccc2OC1 | -3.6 | –
CC1(c2ccccc2)NC(=O)N(CC(=O)Nc2cc(Cl)ccc2N2CCOCC2)C1=O (stereo not given) | 3.58 | –
CCOC(=O)N1CCN(CC(=O)Nc2ccc(F)cc2)CC1 | 1.47 | –
COc1ccc(C(=O)N2CCC(C(=O)Nc3ccc(C)cc3)CC2)cc1 | – | 10.3 µM (active)
c1ccc2c(c1)OC1OC2Oc2ccccc21 | -15.1 | –
CCN(CC)S(=O)(=O)c1ccc(Cl)c(NC(=O)c2ccncc2)c1 | -13.3 | –
Cc1ccc(SCC(=O)Nc2ncc(C)s2)cc1 | -28.1 | –
CCOC(=O)c1ccc(NC(=O)c2c(NCc3ccccc3)[nH]c(=O)[nH]c2=O)cc1 | 8.57 | –
S=C(Nc1ccc(Br)cc1)NC1CCN(Cc2ccccc2)CC1 | – | 23.1 µM (active)
Cc1cc(C)c(OCC(=O)N/N=C/c2ccco2)c(C)c1 | – | 16.4 µM (active)
CCOC(=O)COc1nc(C)cc(C(F)(F)F)c1C#N | -3.92 | –
COc1c(F)c(F)c(C(=O)O)c(Nc2ccccc2C)c1F | -8.56 | –
Cc1c(C(=O)N(C)CCc2cnn(C)c2)oc2c(F)cccc12 | 4.26 | –
